Screening results deposited in PubChem BioAssay by University of Kansas High Throughput Screening Laboratory.
The sample as a whole holds a higher share of hits than the screen did.
Pf apPOL block: Pf-apPOL DNA polymerase inhibition; Recombinant Pf-apPOL, molecular beacon fluorescence, 1.5 h; inhibition, % at 10 µM; 0.25% of 210,000 active; AID 1794808
mHTT CaM bind: mHTT-calmodulin interaction abrogation; P42858; 3.6% of 190,000 active; inhibition, % at 15 µM; AID 1671202; AlphaScreen His-mHTT/GST-CaM binding, luminescence
Of the large screens only hits and unclear results are named; the others gave an inactive call; ! = repeats disagree. No stated cut-off is given here; in the data, active means inhibition above about 50%; inactive means the rest.

CCOc1ccc(NC(=O)CN(c2cccc([N+](=O)[O-])c2)S(C)(=O)=O)cc1	none
O=C(O)CCC(=O)Nc1ccccc1Br	none
COCC(=O)N1CCc2c(nc3cc(-c4ccccc4)[nH]n3c2=O)C1	none
Cc1ccc(NC(=O)C2CCCN(c3nccc(C)n3)C2)c(Br)c1 (stereo not drawn)	none
O=C(C1CCN(Cc2ccc(OCc3ccccc3)cc2)CC1)N1CCN(c2ccccc2)CC1	mHTT CaM bind 63
CCOc1cc(CNc2ccc([N+](=O)[O-])cc2C)ccc1OC	none
O=S(=O)(Nc1ccc(F)c(Cl)c1)c1ccccc1	none
CCn1c(Cl)nc2c1c(=O)n(C)c(=O)n2C	none (no result: Pf apPOL block)
COc1cccc(C2C=C(c3ccc(F)cc3)Nc3ncnn32)c1OC (stereo not drawn)	mHTT CaM bind 56
O=C(Nc1nc(-c2ccccn2)cs1)c1sc2ccccc2c1Cl	mHTT CaM bind 100.0
CC(=O)CC1c2cc(F)ccc2C=C(c2ccsc2)N1c1ccc(-c2cccnc2)cc1 (stereo not drawn)	none
CC1=C(C(=O)NCCCN2CCN(c3cc(C)ccc3C)CC2)C2(CCCCC2)OC1=O	none
CC(=O)c1ccc2[nH]c3ccccc3c2c1	none
N=C1S/C(=C\c2ccc(-c3ccccc3C(=O)O)o2)C(=O)N1c1nccs1	mHTT CaM bind 74
COc1ccc(Oc2coc3c(CN4CCCCCC4)c(O)ccc3c2=O)cc1	mHTT CaM bind 97
CCc1cccc(C)c1N(C(=O)CSc1nc2ccccc2[nH]1)C(C)COC (stereo not drawn)	mHTT CaM bind 52
N=C1NC(=O)/C(=C\c2ccc(-c3cccc(C(F)(F)F)c3)o2)S1	none
c1ccc(-n2ncc3c2CCc2c-3[nH]c3ccccc23)cc1	none
CCCCC(=O)NC(c1ccc(OC)cc1)c1cc(Cl)c2cccnc2c1O (stereo not drawn)	none
COc1ccc(C2SCC(=O)N2CCc2ccc(OC)c(OC)c2)c(OC)c1 (stereo not drawn)	none
CCn1c(N2CCC(C(=O)NCc3ccc4c(c3)OCO4)CC2)cc(=O)n(C)c1=O	none
Cc1ccc(NC(=O)C2CCN(c3cc(Br)ccc3C)C2=O)cc1C (stereo not drawn)	mHTT CaM bind 73.6
C=CCOc1c(Br)cc(/C=C2\C(=O)ON=C2C)cc1OC	none
Cc1ccc(N2CCN(C(=O)c3ccc(C(F)(F)F)cc3)C(C)C2=O)cc1F (stereo not drawn)	none
CN(C)CCCN(C(=O)c1nc2ccccc2s1)c1nc2c(Cl)cccc2s1	none
Cc1ccc(O)c(-c2cc(-c3cccs3)[nH]n2)c1	mHTT CaM bind 56
CCOc1ccc(-c2c(C#N)c(N)nc(SCC(=O)c3ccc(OC)cc3)c2C#N)cc1	none
CCOC(=O)N1CCN(C(c2cccs2)c2c(O)cc(C)n(CC)c2=O)CC1 (stereo not drawn)	none
Cn1cnc(S(=O)(=O)N=S(C)(=O)c2ccc(Cl)cc2)c1 (stereo not drawn)	none (no result: mHTT CaM bind)
COc1ccc(C(=O)N2CCC(n3c(-c4ccco4)nc4cccnc43)C2)cc1OC (stereo not drawn)	none
COc1ccc(-c2cn(CC(N)=O)cn2)cc1	none
CC(=O)C(Sc1ncccn1)C(C)=O	none (no result: mHTT CaM bind)
Cc1ccnc(NC(c2cccs2)c2ccc3cccnc3c2O)c1 (stereo not drawn)	mHTT CaM bind 100.0
O=C(NCc1cccs1)C(=O)NCC1(c2cccs2)CC1	none
COc1ccc(N2C(=O)CCC(C(=O)Nc3ccc(C)c(F)c3)C2c2ccc(F)cc2)cc1 (stereo not drawn)	none
Cn1nc(COCc2ccccc2F)c2c1CCN(C(=O)c1ccccc1)C2	none
O=C(CSC1CCCC1)NCCOc1ccc(-c2ccccn2)nn1	mHTT CaM bind 100
Cc1ccc(C23CC4CC(CC(O)(C4)C2)C3)cc1[N+](=O)[O-]	none
O=C(CC1Sc2ccccc2NC1=O)NC1CCCC1 (stereo not drawn)	none
O=C1N(CC[C@@H](O)c2ccccc2)CCC12CCC(c1ccccc1)CC2 (stereo partly drawn)	none
COc1ccc(CCNc2ncnc3c2cnn3-c2ccc(C)cc2C)cc1OC	none
O=C(Cc1c[nH]c2ccccc12)N(CC1CCCO1)C1(C(=O)NC2CCCC2)CCCCC1 (stereo not drawn)	mHTT CaM bind 67.0
CC(C)c1nc(CN2CCN(c3ccc(F)cc3)CC2)cc(=O)[nH]1	none
Cc1cc2c(=O)n(CC(=O)Nc3cccc(C(F)(F)F)c3)cnc2s1	none
COc1cc(C2=NOC(C(=O)Nc3ccc4c(c3)OCO4)C2)cc(OC)c1OC (stereo not drawn)	mHTT CaM bind 60
COc1ccc(C2CC(c3ccc(-c4ccccc4)cc3)Nc3nnnn32)cc1 (stereo not drawn)	mHTT CaM bind 64
c1coc(C2=Nc3ccccc3SC(c3ccc4c(c3)OCO4)C2)c1 (stereo not drawn)	mHTT CaM bind 51
COc1ccc(C2=NC3(CCCCC3)N(CC(=O)Nc3ccc(F)cc3)C2=O)cc1	mHTT CaM bind 66
CC(C)(Oc1ccc(Cl)cc1)C(=O)Nc1nnc(C2CC(=O)N(c3ccccc3)C2)o1 (stereo not drawn)	mHTT CaM bind 98.1
COc1ccc(CN2CCN(c3c([N+](=O)[O-])c(=O)n(C)c4ccccc34)CC2)cc1F	none
CCOCC(=O)N1CCCC(c2ccnc(Nc3cccc(F)c3)n2)C1 (stereo not drawn)	mHTT CaM bind 62
O=C(c1ccco1)N1CCCC(c2ccnc(Nc3ccccc3F)n2)C1 (stereo not drawn)	mHTT CaM bind 56.3
O=C(NCCCN1CCCCCC1)c1cc2n(n1)CCCN(Cc1ccccc1)C2=O	none
COc1cccc(CNc2ccc(F)c(Cl)c2)c1OC	none
COc1ccc(CCN2CC(C(=O)NCc3cccc(F)c3)CC2=O)cc1OC (stereo not drawn)	none
COc1cc(C2C=C(c3cccc(NC(C)=O)c3)Nc3ncnn32)cc(OC)c1OC (stereo not drawn)	Pf apPOL block 60.7
CCN1C(=O)C(=Cc2ccc(O)c(OC)c2)SC1=S	none
O=C1OC(/C=C/c2ccc(Cl)cc2Cl)=NC/1=C\c1cccs1	none
O=C(c1ccc2cc[nH]c2c1)N1CCC(c2nc(C3CC3)n[nH]2)CC1	none
COc1ccc(N=C2NC(=O)S/C2=C\c2ccc(N(C)C)cc2)cc1	none
Cc1ccc(NC(=O)N2CCC(N3CCN(Cc4ccccc4)C3=O)CC2)cc1C	none
CC1CCc2c(sc3nc4c5ccccc5c5nncn5n4c(=O)c23)C1 (stereo not drawn)	none
Clc1ccc(OCc2nc(-c3cccc(-c4ccn[nH]4)c3)no2)cc1	none
O=S(=O)(Cc1ccc(Cl)cc1)C1CCCCC1O (stereo not drawn)	none (no result: mHTT CaM bind)
Cn1cc(CC(=O)NCc2cccc(C(F)(F)F)c2)c2cccnc21	none
C=CCSc1nnc2c(n1)OC(c1ccc(N(C)C)cc1)N(C(C)=O)c1ccccc1-2 (stereo not drawn)	mHTT CaM bind 64
CCOCC(=O)N1CCCC(c2ccnc(Nc3ccc(C)cc3)n2)C1 (stereo not drawn)	none
N=c1c(C(=O)NCc2ccccc2)cc2c(=O)n3ccccc3nc2n1Cc1ccco1	mHTT CaM bind 85.0
O=C1OC(c2ccccc2[N+](=O)[O-])=N/C1=C\c1coc2ccccc2c1=O	none
CC1C(c2ccc(N(C)C)cc2)NC(c2ccc(N(C)C)cc2)C(C)C1O (stereo not drawn)	none
COc1cncc(C(=O)Nc2ccc(C)cc2Cl)c1	none
Cc1cccc(N=Cc2cc(I)cc(I)c2O)c1	none
Cc1ccc2c(c1)N(c1ccccc1F)C=C(C#N)S2(=O)=O	none
CCn1ccc2oc(C)c(C(=O)NCc3cc(C)ccc3C)c2c1=O	none
COCCn1cc2c3c(cccc31)CN(C(=O)c1ccccc1OC)CC2	mHTT CaM bind 52
Cc1ccc2[nH]cc(CCN3CC(C(=O)Nc4nc5c(C)cccc5s4)CC3=O)c2c1 (stereo not drawn)	mHTT CaM bind 81
CCOc1ccccc1NC(=O)C1c2cc(OC)c(OC)cc2C(=O)N(C)C1c1cccnc1 (stereo not drawn)	none
O=C(Nc1ccc(N2CCCC2)cc1)C(Cl)(Cl)Cl	mHTT CaM bind 74
Cn1ncc(N2CCCC(C(=O)NCCCN3CCCc4ccccc43)C2)cc1=O (stereo not drawn)	mHTT CaM bind 75
